The values that follow come from PubChem BioAssay (Tox21).

SMILES strings stand for the structures. Records with an inconclusive call do not appear. Values without a mark were called inactive. The source made the active and inactive calls. Calls follow the shape of the full dose curve.
% is scaled to controls: 0 for no effect and ±100 for the full control effect.

Progesterone receptor (Homo sapiens), sequence (P06401 whole entry, looked up): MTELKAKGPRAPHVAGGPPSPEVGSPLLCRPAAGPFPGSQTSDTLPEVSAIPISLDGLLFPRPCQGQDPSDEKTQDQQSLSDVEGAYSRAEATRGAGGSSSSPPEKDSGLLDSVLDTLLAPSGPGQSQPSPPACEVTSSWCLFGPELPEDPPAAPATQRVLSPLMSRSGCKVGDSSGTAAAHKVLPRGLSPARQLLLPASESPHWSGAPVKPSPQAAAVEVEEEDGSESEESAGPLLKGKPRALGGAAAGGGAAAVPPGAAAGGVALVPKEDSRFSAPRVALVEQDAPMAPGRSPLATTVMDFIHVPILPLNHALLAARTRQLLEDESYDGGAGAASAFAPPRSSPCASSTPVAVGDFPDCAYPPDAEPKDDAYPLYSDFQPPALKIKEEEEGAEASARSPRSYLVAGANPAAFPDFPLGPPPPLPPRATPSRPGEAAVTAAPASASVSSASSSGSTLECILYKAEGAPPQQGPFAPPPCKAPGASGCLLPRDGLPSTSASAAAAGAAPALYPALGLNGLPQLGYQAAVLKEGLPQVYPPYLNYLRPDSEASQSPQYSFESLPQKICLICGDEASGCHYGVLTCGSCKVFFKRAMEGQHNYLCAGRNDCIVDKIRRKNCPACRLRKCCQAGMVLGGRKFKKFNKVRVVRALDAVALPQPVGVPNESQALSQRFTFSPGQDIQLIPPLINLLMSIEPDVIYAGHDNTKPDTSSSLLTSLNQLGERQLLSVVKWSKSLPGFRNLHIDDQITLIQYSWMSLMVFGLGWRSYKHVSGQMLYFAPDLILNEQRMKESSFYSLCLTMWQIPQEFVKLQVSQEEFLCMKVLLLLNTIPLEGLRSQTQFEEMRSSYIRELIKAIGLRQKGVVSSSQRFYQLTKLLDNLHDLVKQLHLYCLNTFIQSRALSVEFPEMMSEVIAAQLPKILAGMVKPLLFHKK

This assay deals with Progesterone receptor (Homo sapiens) (UniProt P06401). Put plainly: qHTS assay to identify small molecule agonists of the progesterone receptor (PR) signaling pathway (AID 1346784). Also: nearly all actives have a fitted effect of over 30% in size. Particulars: PR-UAS-bla HEK293T, beta-lactamase FRET ratio, 16 h; series mostly up to 92.4 µM. From the text:
U.S. Tox21 Program National Center for Advancing Translational Sciences [NCATS] NIH Chemical Genomics Center [NCGC] U.S. Environmental Protection Agency [EPA] National Institutes of Environmental Health Sciences [NIEHS] National Toxicology Program [NTP] U.S. Food and Drug Administration [FDA] […] Endocrine disrupting chemicals (EDCs) and their interactions with steroid hormone receptors like PR causes disruption of normal endocrine function. To identify the compounds that activate PR signaling, a PR-UAS-bla GripTite cell line i.e. PR-UAS-bla HEK 293T (Invitrogen, Carlsbad, CA, USA) containing a beta-lactamase reporter gene under the control of an Upstream Activator Sequence (UAS) was used to screen Tox21 10K compound library.
Tox21 Assay Protocol Summary: PR-UAS-bla HEK 293T cells were dispensed at 3,000 cells/5 uL of assay medium containing 2% charcoal stripped FBS per well into black wall/clear-bottom 1536-well plates using a Multidrop Combi (ThermoFisher Scientific, Waltham, MA) dispenser. After the assay plates were incubated at a 37C and 5% CO2 for 6hr, 23 nL of compounds dissolved in DMSO, positive controls or DMSO only was transferred to the assay plate by a Pintool station (Kalypsys, San Diego, CA). The plates were incubated at 37C and 5% CO2 for 16hr. Then 1 uL of LiveBLAzer B/G FRET substrate was added using a BioRAPTR FRD (Flying Reagent Dispenser, Aurora Discovery, San Diego, CA). After the plates were incubated at room temperature for 2 hours, fluorescence intensity was measured by an Envision plate reader (PerkinElmer, Shelton, CT).
Background: In qHTS, concentration-response curves come from the screen itself.
Consider `CC(=O)O[C@@H]1C[C@@H]2CC[C@@]1(C)C2(C)C`, for which the outcome was inactive.

Consider `OCCN1CN(CCO)CN(CCO)C1`, for which the outcome was inactive.

With `CCCC(CC)CCCCCCCN` (stereo not given), the result was inactive.

For `NC(=O)c1ccccc1N`, the outcome was inactive.

Turning to `CCCCCCCCCCCCCc1ccccc1`, the outcome was inactive.

Take `CCCCCCCC/C=C\CCCCCCCC(=O)OCCOC(=O)CCCCCCC/C=C\CCCCCCCC`: the result was inactive.

Consider `C=CC(=O)OCCN(CC)CC`, for which the result was inactive.

Consider `O=C1OC(=O)c2cccc3cccc1c23`, for which the outcome was inactive.

For `CCCC(C)CCC(C)=O` (stereo not given), the outcome was inactive.

For `CCCSS/C(CCO)=C(\C)N(C=O)Cc1cnc(C)nc1N`, the result was inactive.

For the compound `CC1CNCC(C)O1` (stereo not given), the outcome was inactive.

As for `O=C(O)CCCCCCC(=O)O`, the outcome was inactive.

Take `Cc1cc(C)c(C=O)c(C)c1`: the outcome was inactive.

In the case of `CO[Si](CCCNCCNCCN)(OC)OC`, the outcome was inactive.

Turning to `CCN(CC)c1cccc(C)c1`, the outcome was inactive.

Regarding `CCC(C)c1ccccc1` (stereo not given), the outcome was inactive.

Take `C[C@@H]1CC[C@H]2C(C)(C)[C@H]3C[C@@]12CC[C@@]3(C)O`: the result was inactive.

As for `O=S(=O)(O)c1cc(S(=O)(=O)O)c2ccc3c(S(=O)(=O)O)cc(S(=O)(=O)O)c4ccc1c2c43`, the activation is -0.344% [at 19 µM].

In the case of `Cc1cn[nH]c1`, the outcome was inactive.

Turning to `C/C=C/C(=O)C1=C(C)CCCC1(C)C`, the result was inactive.

In the case of `COC(=O)NCCC[Si](OC)(OC)OC`, the result was inactive.

Consider `C=C(C)C(=O)OCCC[Si](Cl)(Cl)Cl`, for which the outcome was inactive.

Turning to `C/C=C/C=N/NC(=O)c1ccncc1`, the outcome was inactive.

In the case of `Cc1ccc(-n2[nH]c(C)c(N=Nc3cccc(-c4cccc(C(=O)O)c4)c3O)c2=O)cc1C`, the outcome was inactive.

`COC(=O)CC(C)CCC=C(C)C` (stereo not given): the outcome was inactive.

In the case of `CC1=CP(=O)(c2ccccc2)CC1` (stereo not given), the result was inactive.

As to `CC(C)c1ccccc1N`, the outcome was inactive.

Consider `CCC(=O)OCCc1ccccc1`, for which the outcome was inactive.

For the compound `CC1(C)C(=O)N(Br)C(=O)N1Br`, the outcome was inactive.

For `COc1cc(C(=O)NS(=O)(=O)c2ccccc2C)ccc1Cc1cn(C)c2ccc(NC(=O)OC3CCCC3)cc12`, the outcome was inactive.

Turning to `CC1CCCCC1`, the outcome was inactive.

Turning to `C=CCCCCCCC=C`, the result was inactive.

For `CCN(CC)CCOC(=O)C1(C2CCCCC2)CCCCC1`, the result was inactive.

In the case of `C(=C/c1ccccc1)/c1ccccc1`, the result was inactive.

In the case of `Oc1cc2ccccc2cc1O`, the outcome was inactive.

Take `CC(C)C(=O)OCc1ccccc1`: the outcome was inactive.

As for `S=C(SSSSSSC(=S)N1CCCCC1)N1CCCCC1`, the activation is 0.512% [at 19 µM].

Consider `O=C1NC2CCCCN2C12CCN(CCCN1c3ccccc3CCc3ccc(Cl)cc31)CC2` (stereo not given), for which the result was inactive.

As to `CC(C)OC(=O)c1cc(C(=O)OC(C)C)cc([N+](=O)[O-])c1`, the outcome was inactive.

As for `CCCCCCCCCCCCCCCCCO`, the activation was -3.68% [at 19 µM].
